HT1080NT lethal: qHTS for induction of synthetic lethality in tumor cells producing 2HG: qHTS for the HT-1080-NT fibrosarcoma cell line; HT-1080-NT fibrosarcoma viability, CellTiter-Glo ATP luminescence, 48 h; Potency, µM (highest dose often 46.1 µM), for the others: top-dose activity, negative = less viability, usual class: cytotoxic; 360,000 compounds, 1.6% hits;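 further: NT is the 2HG producing partner of a matched IDH1 knockdown line; 0% = DMSO-treated cells and -100% = media-only wells without cells; nearly all actives have a fitted effect of over 55% in size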
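Viability by CellTiter-Glo luminescence after 48 h compound exposure at 37C of HT-1080-NT cells (750/well, RPMI, 5% FBS). % activity scaled between DMSO wells and medium-only wells, then curve-fitted and categorized by curve class.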
TDP1 cell CPT: qHTS for Inhibitors of human tyrosyl-DNA phosphodiesterase 1 (TDP1): qHTS in cells in presence of CPT. chicken DT40 Tdp1-/-;hTDP1 cells + 20 nM CPT, ATP luminescence, 48 h. Potency, µM (top dose mostly 46.2 µM), inactives show top-dose activity change, negative = growth inhibition, actives largely listed as inhibitors. 420,000 compounds, 12% hits. AID 686979, 2013; further: on the % scale 0 is the no-effect control and ±100 the full control effect; nearly all actives have a fitted effect of over 55% in size
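Chicken DT40 Tdp1-/- cells complemented with human TDP1, 400 cells/well, exposed to compounds plus 20 nM camptothecin for at least 48 h at 37 C; viability read as ATP content by CellTiter-Glo luminescence.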
TDP1 cell noCPT: qHTS for Inhibitors of human tyrosyl-DNA phosphodiesterase 1 (TDP1): qHTS in cells in absence of CPT | DT40 Tdp1-/- hTDP1 cells, no CPT, ATP luminescence, 48 h | Potency, µM (titrated, usually from 46.2 µM), for inactives: at the top dose activity change, negative = growth inhibition, usual class: inhibitors | 420,000 compounds, 15% hits | AID 686978, 2013; further: on the % scale 0 is the no-effect control and ±100 the full control effect; nearly all actives have a fitted effect of over 55% in size
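Camptothecin absent (DMSO only). Human TDP1-complemented DT40 knockout cells, 400 cells/well, 37 °C for minimum 48 hr; ATP measured via CellTiter-Glo, 30 min dark incubation, luminescence.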
TGFb inhibitor: qHTS for Inhibitors of TGF-b; HepG2 CAGA-GFP TGF-b/SMAD3 reporter, GFP fluorescence, 18 h; TGF-beta stimulated, 500 pg/mL final; Potency, µM (titrated, usually from 46.1 µM), for the others: at the top dose activity, negative = inhibition, actives largely listed as inhibitors; 410,000 compounds, 1.2% hits; AID 588855, 2011; further: on the % scale 0 is the no-effect control and ±100 the full control effect; nearly all actives have a fitted effect of over 65% in size
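HEPG2 CAGA-GFP, 1000 cells/well; 2 h settle, 37 C; cpd via pin tool; TGF-b 500 pg/mL final; 18 h, 37 C; GFP imaging ex488/em500-530; %Activity normalised to -TGF-b and +DMSO controls; CRC fit, curve class.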
HT1080 IDH1KD tx: qHTS for induction of synthetic lethality in tumor cells producing 2HG: qHTS for the HT-1080-IDH1KD cell line | HT-1080 IDH1 knockdown viability, ATP luminescence, 48 h | Potency, µM (titrated, usually from 46.1 µM), for inactives: at the highest dose activity, negative = toxicity, actives largely listed as cytotoxic | 360,000 compounds, 2% hits;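 further: 0% = DMSO wells and -100% = cell-free medium wells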
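Using the IDH1-knockdown HT-1080 line run in the same batch and compound series as the NT line, viability after 48 h at 37 °C was determined by CellTiter-Glo luminescence and expressed as % activity.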
HepG2 viability: qHTS for Inhibitors of TGF-b: Cytotox Counterscreen. Potency, µM (titrated, usually from 46.1 µM), for the others: at the highest dose activity change, negative = cytotoxicity, actives largely listed as cytotoxic. HepG2 CAGA-GFP viability, ATP luminescence, 18 h. 410,000 compounds, 0.76% hits
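HepG2 CAGA-GFP cells (1000/well, DMEM with 1% FBS) received compound, then TGF-beta at 500 pg/mL final, and were incubated 18 hours at 37 degrees C. Viability was read by CellTiter-Glo luminescence. Media-only wells were set as complete cell-killing and DMSO as no toxicity.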
Starred values were filed as active, the others as inactive. Shown are actives, neighbours in structure and some others; about 17% of the full set was active somewhere. The call rests on the fitted dose curve; in most records, active means well fitted curve in the direction sought with a large enough effect; inconclusive means small, poorly fitted or top-dose-only effect, or another doubt; inactive means no such curve, though single readings can be large; an effect the other way counts as inactive or inconclusive. Potency means the concentration at half of the fitted maximal effect.

What do the screens show for `COc1ccc(NC(=O)CN(c2ccc(F)cc2)S(=O)(=O)c2ccccc2)c(OC)c1`?
HT1080NT lethal: 4.2%; TDP1 cell CPT: inconclusive; TDP1 cell noCPT: inconclusive; TGFb inhibitor: -3.2%; HT1080 IDH1KD tx: 7.1%; HepG2 viability: -26.7%

What do the screens show for `Cc1c(NC(=O)c2cc(-c3ccc(F)cc3)nc3ccccc23)c(=O)n(-c2ccccc2)n1C`?
HT1080NT lethal: -10.9%; TDP1 cell CPT: inconclusive; TDP1 cell noCPT: 11.6µM*; TGFb inhibitor: 0.4%; HT1080 IDH1KD tx: -14.3%; HepG2 viability: 4.1%

What do the screens show for `CC(=O)N1CCN(C2=NC(=O)/C(=C/c3ccc(OS(=O)(=O)c4ccccc4)cc3)S2)CC1`?
HT1080NT lethal: -5.5%; TDP1 cell CPT: 20.6µM*; TDP1 cell noCPT: inconclusive; TGFb inhibitor: 16.5%; HT1080 IDH1KD tx: -2.1%; HepG2 viability: -3.1%

What do the screens show for `Cc1cc(C)c(/C=N/NC(=O)c2nnn(-c3nonc3N)c2CN2CCC(C)CC2)c(C)c1`?
HT1080NT lethal: inconclusive; TDP1 cell CPT: inconclusive; TDP1 cell noCPT: 20.6µM*; TGFb inhibitor: inconclusive; HT1080 IDH1KD tx: inconclusive; HepG2 viability: -126.7%

Results for CC(O)(c1ccccc1)c1nc(-c2cc3ccccc3o2)cs1 (stereo unspecified) ?
HT1080NT lethal: inconclusive; TDP1 cell CPT: 23.1µM*; TDP1 cell noCPT: 13µM*; TGFb inhibitor: inconclusive; HT1080 IDH1KD tx: inconclusive; HepG2 viability: -26.5%

Results for O=C(NCCO)c1ccc(-c2nnc(Nc3ccc(OC(F)(F)Cl)cc3)c3ccccc23)cc1 ?
TDP1 cell CPT: inconclusive; TDP1 cell noCPT: inconclusive; TGFb inhibitor: 11.2µM*; HepG2 viability: -78.2%

How did CCOC(=O)CC1(C)Sc2ccccc2N1S(=O)(=O)c1ccc(C)cc1 (stereo unspecified) do in these assays?
HT1080NT lethal: -29.4%; TDP1 cell CPT: inconclusive; TDP1 cell noCPT: inconclusive; HT1080 IDH1KD tx: -20.7%

What do the screens show for `COc1ccccc1CN1CCC(n2nccc2NC(=O)CCc2ccccc2)CC1`?
HT1080NT lethal: -18.7%; TDP1 cell CPT: -28.4%; TDP1 cell noCPT: 9.0%; TGFb inhibitor: -3.8%; HT1080 IDH1KD tx: -3.7%; HepG2 viability: -16.9%

How did Cc1ccc(Cn2c(CN3CCC(C(=O)O)CC3)cc3ccccc32)cc1 do in these assays?
TDP1 cell CPT: -29.5%; TDP1 cell noCPT: -27.4%; HepG2 viability: -25.4%

What do the screens show for `O=C(NCc1ccco1)/C(=C/c1ccc(C(F)(F)F)cc1)c1nc2ccccc2[nH]1`?
HT1080NT lethal: -16.2%; TDP1 cell CPT: inconclusive; TDP1 cell noCPT: inconclusive; TGFb inhibitor: -2.7%; HT1080 IDH1KD tx: -13.2%; HepG2 viability: -24.8%

How did N#Cc1c(NC(=O)CS(=O)(=O)c2ccc(Cl)cc2)sc2c1CCCCC2 do in these assays?
TDP1 cell CPT: inconclusive; TDP1 cell noCPT: inconclusive; TGFb inhibitor: 0.0%; HepG2 viability: -29.6%

How did Cc1ccc(Nc2nc(N)nc(N)c2N=O)cc1Cl do in these assays?
HT1080NT lethal: 1.0%; TDP1 cell CPT: 10.5µM*; TDP1 cell noCPT: 13.2µM*; HT1080 IDH1KD tx: -0.7%

How did Cn1c(=O)c2c(-c3ccccc3Cl)n(Cc3ccc(Cl)cc3)cc2n(C)c1=O do in these assays?
TDP1 cell CPT: 8.2µM*; TDP1 cell noCPT: 6.51µM*; TGFb inhibitor: 1.6%; HepG2 viability: -16.4%

How did COC(=O)CCCCCN1C(=O)NC(C2CC2)C(C(=O)OCc2ccccc2)=C1C (stereo unspecified) do in these assays?
HT1080NT lethal: -0.2%; TDP1 cell CPT: 16.4µM*; TDP1 cell noCPT: 13µM*; TGFb inhibitor: inconclusive; HT1080 IDH1KD tx: -2.6%; HepG2 viability: 1.3%

What do the screens show for `C[C@@H]1CN([C@H](C)CO)C(=O)c2cccc(NS(=O)(=O)c3cccs3)c2O[C@H]1CN(C)Cc1ccccc1`?
HT1080NT lethal: -0.2%; TDP1 cell CPT: 11.6µM*; TDP1 cell noCPT: 11.6µM*; TGFb inhibitor: inconclusive; HT1080 IDH1KD tx: 8.4%; HepG2 viability: -19.4%

What do the screens show for `COc1cccc(C(=O)CN(C(=O)c2ccc(Cl)cc2Cl)N2C(=O)c3ccccc3C2=O)c1`?
HT1080NT lethal: -19.6%; TDP1 cell CPT: -1.0%; TDP1 cell noCPT: 17.3%; TGFb inhibitor: -8.9%; HT1080 IDH1KD tx: -9.6%; HepG2 viability: 6.2%

What do the screens show for `CN(CC(=O)Nc1ccccc1Br)C(=O)c1ccc(COc2ccccc2)cc1`?
HT1080NT lethal: -13.3%; TDP1 cell CPT: inconclusive; TDP1 cell noCPT: inconclusive; TGFb inhibitor: -23.4%; HT1080 IDH1KD tx: -13.7%; HepG2 viability: -21.3%

What do the screens show for `CC(C)CC1C(=O)N(Cc2cn(Cc3ccco3)nn2)CCS(=O)(=O)N1Cc1ccc(-c2ccccc2)cc1` (stereo unspecified)?
HT1080NT lethal: -16.1%; TDP1 cell CPT: 14.6µM*; TDP1 cell noCPT: inconclusive; TGFb inhibitor: inconclusive; HT1080 IDH1KD tx: inconclusive; HepG2 viability: -39.3%

How did Cc1nc(NC(N)=S)sc1C(=O)Nc1ccccc1 do in these assays?
HT1080NT lethal: -7.9%; TDP1 cell CPT: -16.1%; TDP1 cell noCPT: -8.8%; TGFb inhibitor: 3.0%; HT1080 IDH1KD tx: inconclusive; HepG2 viability: 11.2µM*

What do the screens show for `CS(=O)(=O)Nc1cccc(C2=NN(C(=O)c3ccc(F)cc3)C(c3cccs3)C2)c1` (stereo unspecified)?
HT1080NT lethal: -21.7%; TDP1 cell CPT: inconclusive; TDP1 cell noCPT: inconclusive; TGFb inhibitor: inconclusive; HT1080 IDH1KD tx: -27.4%; HepG2 viability: -8.7%

Results for COc1ccccc1-c1ccc(SCc2ccccc2)nn1 ?
HT1080NT lethal: -20.2%; TDP1 cell CPT: inconclusive; TDP1 cell noCPT: 20.6µM*; TGFb inhibitor: -0.8%; HT1080 IDH1KD tx: -10.9%; HepG2 viability: -4.1%

Results for Cc1cc(C)cc(S(=O)(=O)c2cn(C)c3cc(N4CCN(C)CC4)c(F)cc3c2=O)c1 ?
HT1080NT lethal: 11.1%; TDP1 cell CPT: inconclusive; TDP1 cell noCPT: inconclusive; TGFb inhibitor: -0.3%; HT1080 IDH1KD tx: -2.0%; HepG2 viability: -5.6%

Source: PubChem (National Center for Advancing Translational Sciences (NCATS))
